In paper PMC11006913:
Residue numbers refer to the chain shown, from its start.

Key:
Experiment in all cases: PBM; 200 nM protein, PBS
Conditions in all cases: dsDNA, one strand shown
[1] = target: HOXB9 (Homo sapiens, UniProt P17482 171-250, T197M)
[2] = target: HOXC9 (Homo sapiens, UniProt P31274 178-260, K195R)
[3] = target: T1, VENTX (Homo sapiens, UniProt O95231 78-163)
T1 sequence: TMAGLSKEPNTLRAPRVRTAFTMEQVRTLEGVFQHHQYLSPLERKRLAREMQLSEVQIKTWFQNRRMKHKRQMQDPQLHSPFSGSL

[4] = target: HOXA7 (Homo sapiens, UniProt P31268 116-202)
[5] = target: HOXC10 (Homo sapiens, UniProt Q9NYD6 254-340)
[6] = target: T2, PAX4 (Homo sapiens, UniProt O43316 9-242, R200K)
T2 sequence: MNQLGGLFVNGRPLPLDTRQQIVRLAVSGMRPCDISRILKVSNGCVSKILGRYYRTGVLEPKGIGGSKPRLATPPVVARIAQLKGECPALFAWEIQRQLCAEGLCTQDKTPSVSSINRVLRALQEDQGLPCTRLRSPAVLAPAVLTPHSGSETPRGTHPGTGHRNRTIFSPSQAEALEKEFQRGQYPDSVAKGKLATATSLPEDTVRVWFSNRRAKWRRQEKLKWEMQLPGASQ

[7] = target: T3, PAX4 (Homo sapiens, UniProt O43316 9-242)
T3 sequence: T2 sequence with K192R

[8] = target: HOXB9 (Homo sapiens, UniProt P17482 171-250)
[9] = target: HOXC9 (Homo sapiens, UniProt P31274 178-260)
[10] = target: HOXC9 (Homo sapiens, UniProt P31274 178-260, R193K)
[11] = target: HOXA2 (Homo sapiens, UniProt O43364 129-215, R185K)
[12] = target: HOXC10 (Homo sapiens, UniProt Q9NYD6 254-340, K271E)
[13] = target: VAX1 (Homo sapiens, UniProt Q5SQQ9 86-172)
[14] = target: HOXB9 (Homo sapiens, UniProt P17482 171-250, R186Q)
[15] = target: HOXC9 (Homo sapiens, UniProt P31274 178-260, R222W)
[16] = target: T4, PAX4 (Homo sapiens, UniProt O43316 9-242, R227W)
T4 sequence: T2 sequence with K192R, R219W

[17] = target: HOXA2 (Homo sapiens, UniProt O43364 129-215, Y150S)
[18] = target: HOXA7 (Homo sapiens, UniProt P31268 116-202, W177C)
[19] = target: HOXA2 (Homo sapiens, UniProt O43364 129-215)
[20] = target: HOXB6 (Homo sapiens, UniProt P17509 132-218)
HOXB6, sequence (P17509 132-218): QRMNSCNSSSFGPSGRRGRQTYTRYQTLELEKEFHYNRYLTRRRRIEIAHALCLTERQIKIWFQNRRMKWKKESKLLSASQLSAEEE

HOXA7 (Homo sapiens, UniProt P31268 116-202), sequence (P31268 116-202): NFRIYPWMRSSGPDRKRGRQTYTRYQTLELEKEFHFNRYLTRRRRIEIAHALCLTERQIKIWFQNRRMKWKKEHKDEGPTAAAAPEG
HOXC9 (Homo sapiens, UniProt P31274 178-260, R193K), sequence (P31274 178-260 R193K): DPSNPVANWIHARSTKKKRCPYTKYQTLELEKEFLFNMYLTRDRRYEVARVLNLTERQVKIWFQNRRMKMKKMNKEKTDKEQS
HOXA2 (Homo sapiens, UniProt O43364 129-215), sequence (O43364 129-215): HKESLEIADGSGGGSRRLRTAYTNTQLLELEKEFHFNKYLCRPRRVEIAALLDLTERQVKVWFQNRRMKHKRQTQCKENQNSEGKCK
HOXC9 (Homo sapiens, UniProt P31274 178-260, K195R), sequence (P31274 178-260 K195R): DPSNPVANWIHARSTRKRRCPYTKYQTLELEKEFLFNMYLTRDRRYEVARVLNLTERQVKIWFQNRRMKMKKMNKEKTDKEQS
HOXB9 (Homo sapiens, UniProt P17482 171-250), sequence (P17482 171-250): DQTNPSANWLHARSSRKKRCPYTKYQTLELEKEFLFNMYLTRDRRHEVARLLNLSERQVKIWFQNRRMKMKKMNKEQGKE
HOXA7 (Homo sapiens, UniProt P31268 116-202, W177C), sequence (P31268 116-202 W177C): as the sequence (P31268 116-202) above, with W62C counted along it
VAX1, sequence (Q5SQQ9 86-172): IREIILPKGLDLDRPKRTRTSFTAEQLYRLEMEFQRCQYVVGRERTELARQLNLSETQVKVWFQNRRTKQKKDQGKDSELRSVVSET
HOXC10 (Homo sapiens, UniProt Q9NYD6 254-340, K271E), sequence (Q9NYD6 254-340 K271E): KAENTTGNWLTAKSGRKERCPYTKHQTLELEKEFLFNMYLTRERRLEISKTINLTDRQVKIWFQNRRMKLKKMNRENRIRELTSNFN
HOXC9 (Homo sapiens, UniProt P31274 178-260, R222W), sequence (P31274 178-260 R222W): as the sequence (P31274 178-260 R193K) above, with K16R, R45W counted along it
HOXB9 (Homo sapiens, UniProt P17482 171-250, T197M), sequence (P17482 171-250 T197M): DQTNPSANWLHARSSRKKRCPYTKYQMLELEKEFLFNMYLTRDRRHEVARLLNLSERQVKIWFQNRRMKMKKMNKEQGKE
HOXC9 (Homo sapiens, UniProt P31274 178-260), sequence (P31274 178-260): as the sequence (P31274 178-260 R193K) above, with K16R counted along it
HOXA2 (Homo sapiens, UniProt O43364 129-215, Y150S), sequence (O43364 129-215 Y150S): as the sequence (O43364 129-215) above, with Y22S counted along it
HOXA2 (Homo sapiens, UniProt O43364 129-215, R185K), sequence (O43364 129-215 R185K): as the sequence (O43364 129-215) above, with R57K counted along it
HOXC10 (Homo sapiens, UniProt Q9NYD6 254-340), sequence (Q9NYD6 254-340): as the sequence (Q9NYD6 254-340 K271E) above, with E18K counted along it
HOXB9 (Homo sapiens, UniProt P17482 171-250, R186Q), sequence (P17482 171-250 R186Q): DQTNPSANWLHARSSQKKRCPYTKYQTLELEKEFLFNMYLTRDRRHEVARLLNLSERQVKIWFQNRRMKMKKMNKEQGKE

TAATTATA
binding signal [1]: 10.3 upbm affinity estimate (log intensity, higher = more binding, comparable within an allelic series)
binding signal [2]: 12.8 upbm affinity estimate (log intensity, higher = more binding, comparable within an allelic series)
binding signal [3]: 12.4 upbm affinity estimate (log intensity, higher = more binding, comparable within an allelic series)
binding signal [4]: 11.8 upbm affinity estimate (log intensity, higher = more binding, comparable within an allelic series)
binding signal [5]: 12.3 upbm affinity estimate (log intensity, higher = more binding, comparable within an allelic series)
binding signal [6]: 11.7 upbm affinity estimate (log intensity, higher = more binding, comparable within an allelic series)
binding signal [7]: 12.2 upbm affinity estimate (log intensity, higher = more binding, comparable within an allelic series)
binding signal [8]: 11.9 upbm affinity estimate (log intensity, higher = more binding, comparable within an allelic series)
binding signal [9]: 12.8 upbm affinity estimate (log intensity, higher = more binding, comparable within an allelic series)
binding signal [10]: 12.7 upbm affinity estimate (log intensity, higher = more binding, comparable within an allelic series)
binding signal [11]: 13.7 upbm affinity estimate (log intensity, higher = more binding, comparable within an allelic series)
binding signal [12]: 12.2 upbm affinity estimate (log intensity, higher = more binding, comparable within an allelic series)
binding signal [13]: 13.3 upbm affinity estimate (log intensity, higher = more binding, comparable within an allelic series)
binding signal [14]: 11.6 upbm affinity estimate (log intensity, higher = more binding, comparable within an allelic series)
binding signal [15]: 11.2 upbm affinity estimate (log intensity, higher = more binding, comparable within an allelic series)
binding signal [16]: 11.1 upbm affinity estimate (log intensity, higher = more binding, comparable within an allelic series)
binding signal [17]: 11.1 upbm affinity estimate (log intensity, higher = more binding, comparable within an allelic series)
binding signal [18]: 9 upbm affinity estimate (log intensity, higher = more binding, comparable within an allelic series)
binding signal [19]: 13 upbm affinity estimate (log intensity, higher = more binding, comparable within an allelic series)
binding signal [20]: 12.3 upbm affinity estimate (log intensity, higher = more binding, comparable within an allelic series)

CTAATTAA
binding signal [1]: 10.2 upbm affinity estimate (log intensity, higher = more binding, comparable within an allelic series)
binding signal [2]: 12.7 upbm affinity estimate (log intensity, higher = more binding, comparable within an allelic series)
binding signal [3]: 13.1 upbm affinity estimate (log intensity, higher = more binding, comparable within an allelic series)
binding signal [4]: 11.9 upbm affinity estimate (log intensity, higher = more binding, comparable within an allelic series)
binding signal [5]: 12.2 upbm affinity estimate (log intensity, higher = more binding, comparable within an allelic series)
binding signal [6]: 12.3 upbm affinity estimate (log intensity, higher = more binding, comparable within an allelic series)
binding signal [7]: 12.9 upbm affinity estimate (log intensity, higher = more binding, comparable within an allelic series)
binding signal [8]: 11.8 upbm affinity estimate (log intensity, higher = more binding, comparable within an allelic series)
binding signal [9]: 12.6 upbm affinity estimate (log intensity, higher = more binding, comparable within an allelic series)
binding signal [10]: 12.6 upbm affinity estimate (log intensity, higher = more binding, comparable within an allelic series)
binding signal [11]: 13.8 upbm affinity estimate (log intensity, higher = more binding, comparable within an allelic series)
binding signal [12]: 12.3 upbm affinity estimate (log intensity, higher = more binding, comparable within an allelic series)
binding signal [13]: 13.7 upbm affinity estimate (log intensity, higher = more binding, comparable within an allelic series)
binding signal [14]: 11.6 upbm affinity estimate (log intensity, higher = more binding, comparable within an allelic series)
binding signal [15]: 11.2 upbm affinity estimate (log intensity, higher = more binding, comparable within an allelic series)
binding signal [16]: 11.5 upbm affinity estimate (log intensity, higher = more binding, comparable within an allelic series)
binding signal [17]: 11 upbm affinity estimate (log intensity, higher = more binding, comparable within an allelic series)
binding signal [18]: 8.82 upbm affinity estimate (log intensity, higher = more binding, comparable within an allelic series)
binding signal [19]: 13 upbm affinity estimate (log intensity, higher = more binding, comparable within an allelic series)
binding signal [20]: 12.2 upbm affinity estimate (log intensity, higher = more binding, comparable within an allelic series)

ATTAATTG
binding signal [1]: 10.3 upbm affinity estimate (log intensity, higher = more binding, comparable within an allelic series)
binding signal [2]: 12.8 upbm affinity estimate (log intensity, higher = more binding, comparable within an allelic series)
binding signal [3]: 12.8 upbm affinity estimate (log intensity, higher = more binding, comparable within an allelic series)
binding signal [4]: 12 upbm affinity estimate (log intensity, higher = more binding, comparable within an allelic series)
binding signal [5]: 12.2 upbm affinity estimate (log intensity, higher = more binding, comparable within an allelic series)
binding signal [6]: 11.8 upbm affinity estimate (log intensity, higher = more binding, comparable within an allelic series)
binding signal [7]: 12.4 upbm affinity estimate (log intensity, higher = more binding, comparable within an allelic series)
binding signal [8]: 12.2 upbm affinity estimate (log intensity, higher = more binding, comparable within an allelic series)
binding signal [9]: 12.9 upbm affinity estimate (log intensity, higher = more binding, comparable within an allelic series)
binding signal [10]: 12.7 upbm affinity estimate (log intensity, higher = more binding, comparable within an allelic series)
binding signal [11]: 13.5 upbm affinity estimate (log intensity, higher = more binding, comparable within an allelic series)
binding signal [12]: 12.2 upbm affinity estimate (log intensity, higher = more binding, comparable within an allelic series)
binding signal [13]: 13.2 upbm affinity estimate (log intensity, higher = more binding, comparable within an allelic series)
binding signal [14]: 11.8 upbm affinity estimate (log intensity, higher = more binding, comparable within an allelic series)
binding signal [15]: 11.2 upbm affinity estimate (log intensity, higher = more binding, comparable within an allelic series)
binding signal [16]: 11 upbm affinity estimate (log intensity, higher = more binding, comparable within an allelic series)
binding signal [17]: 11 upbm affinity estimate (log intensity, higher = more binding, comparable within an allelic series)
binding signal [18]: 8.87 upbm affinity estimate (log intensity, higher = more binding, comparable within an allelic series)
binding signal [19]: 12.6 upbm affinity estimate (log intensity, higher = more binding, comparable within an allelic series)
binding signal [20]: 12.3 upbm affinity estimate (log intensity, higher = more binding, comparable within an allelic series)

CGTAATTA
binding signal [1]: 10.2 upbm affinity estimate (log intensity, higher = more binding, comparable within an allelic series)
binding signal [2]: 12.7 upbm affinity estimate (log intensity, higher = more binding, comparable within an allelic series)
binding signal [3]: 12.7 upbm affinity estimate (log intensity, higher = more binding, comparable within an allelic series)
binding signal [4]: 12 upbm affinity estimate (log intensity, higher = more binding, comparable within an allelic series)
binding signal [5]: 12.3 upbm affinity estimate (log intensity, higher = more binding, comparable within an allelic series)
binding signal [6]: 11.9 upbm affinity estimate (log intensity, higher = more binding, comparable within an allelic series)
binding signal [7]: 12.4 upbm affinity estimate (log intensity, higher = more binding, comparable within an allelic series)
binding signal [8]: 11.9 upbm affinity estimate (log intensity, higher = more binding, comparable within an allelic series)
binding signal [9]: 12.8 upbm affinity estimate (log intensity, higher = more binding, comparable within an allelic series)
binding signal [10]: 12.7 upbm affinity estimate (log intensity, higher = more binding, comparable within an allelic series)
binding signal [11]: 14 upbm affinity estimate (log intensity, higher = more binding, comparable within an allelic series)
binding signal [12]: 12.3 upbm affinity estimate (log intensity, higher = more binding, comparable within an allelic series)
binding signal [13]: 13.6 upbm affinity estimate (log intensity, higher = more binding, comparable within an allelic series)
binding signal [14]: 11.7 upbm affinity estimate (log intensity, higher = more binding, comparable within an allelic series)
binding signal [15]: 10.9 upbm affinity estimate (log intensity, higher = more binding, comparable within an allelic series)
binding signal [16]: 11.1 upbm affinity estimate (log intensity, higher = more binding, comparable within an allelic series)
binding signal [17]: 11 upbm affinity estimate (log intensity, higher = more binding, comparable within an allelic series)
binding signal [18]: 8.91 upbm affinity estimate (log intensity, higher = more binding, comparable within an allelic series)
binding signal [19]: 13.2 upbm affinity estimate (log intensity, higher = more binding, comparable within an allelic series)
binding signal [20]: 12.4 upbm affinity estimate (log intensity, higher = more binding, comparable within an allelic series)

TAATTAAA
binding signal [1]: 10.3 upbm affinity estimate (log intensity, higher = more binding, comparable within an allelic series)
binding signal [2]: 13.1 upbm affinity estimate (log intensity, higher = more binding, comparable within an allelic series)
binding signal [3]: 12.5 upbm affinity estimate (log intensity, higher = more binding, comparable within an allelic series)
binding signal [4]: 11.9 upbm affinity estimate (log intensity, higher = more binding, comparable within an allelic series)
binding signal [5]: 12.7 upbm affinity estimate (log intensity, higher = more binding, comparable within an allelic series)
binding signal [6]: 12 upbm affinity estimate (log intensity, higher = more binding, comparable within an allelic series)
binding signal [7]: 12.5 upbm affinity estimate (log intensity, higher = more binding, comparable within an allelic series)
binding signal [8]: 12.4 upbm affinity estimate (log intensity, higher = more binding, comparable within an allelic series)
binding signal [9]: 13 upbm affinity estimate (log intensity, higher = more binding, comparable within an allelic series)
binding signal [10]: 13 upbm affinity estimate (log intensity, higher = more binding, comparable within an allelic series)
binding signal [11]: 13.5 upbm affinity estimate (log intensity, higher = more binding, comparable within an allelic series)
binding signal [12]: 12.7 upbm affinity estimate (log intensity, higher = more binding, comparable within an allelic series)
binding signal [13]: 13.3 upbm affinity estimate (log intensity, higher = more binding, comparable within an allelic series)
binding signal [14]: 12.1 upbm affinity estimate (log intensity, higher = more binding, comparable within an allelic series)
binding signal [15]: 11.5 upbm affinity estimate (log intensity, higher = more binding, comparable within an allelic series)
binding signal [16]: 11.2 upbm affinity estimate (log intensity, higher = more binding, comparable within an allelic series)
binding signal [17]: 10.9 upbm affinity estimate (log intensity, higher = more binding, comparable within an allelic series)
binding signal [18]: 8.8 upbm affinity estimate (log intensity, higher = more binding, comparable within an allelic series)
binding signal [19]: 12.9 upbm affinity estimate (log intensity, higher = more binding, comparable within an allelic series)
binding signal [20]: 12.3 upbm affinity estimate (log intensity, higher = more binding, comparable within an allelic series)

AATTAATT
binding signal [1]: 10.3 upbm affinity estimate (log intensity, higher = more binding, comparable within an allelic series)
binding signal [2]: 12.9 upbm affinity estimate (log intensity, higher = more binding, comparable within an allelic series)
binding signal [3]: 12.5 upbm affinity estimate (log intensity, higher = more binding, comparable within an allelic series)
binding signal [4]: 11.9 upbm affinity estimate (log intensity, higher = more binding, comparable within an allelic series)
binding signal [5]: 12.2 upbm affinity estimate (log intensity, higher = more binding, comparable within an allelic series)
binding signal [6]: 12.1 upbm affinity estimate (log intensity, higher = more binding, comparable within an allelic series)
binding signal [7]: 12.7 upbm affinity estimate (log intensity, higher = more binding, comparable within an allelic series)
binding signal [8]: 12.2 upbm affinity estimate (log intensity, higher = more binding, comparable within an allelic series)
binding signal [9]: 12.8 upbm affinity estimate (log intensity, higher = more binding, comparable within an allelic series)
binding signal [10]: 12.8 upbm affinity estimate (log intensity, higher = more binding, comparable within an allelic series)
binding signal [11]: 13.5 upbm affinity estimate (log intensity, higher = more binding, comparable within an allelic series)
binding signal [12]: 12.2 upbm affinity estimate (log intensity, higher = more binding, comparable within an allelic series)
binding signal [13]: 13.3 upbm affinity estimate (log intensity, higher = more binding, comparable within an allelic series)
binding signal [14]: 11.9 upbm affinity estimate (log intensity, higher = more binding, comparable within an allelic series)
binding signal [15]: 11.2 upbm affinity estimate (log intensity, higher = more binding, comparable within an allelic series)
binding signal [16]: 11.3 upbm affinity estimate (log intensity, higher = more binding, comparable within an allelic series)
binding signal [17]: 11 upbm affinity estimate (log intensity, higher = more binding, comparable within an allelic series)
binding signal [18]: 8.91 upbm affinity estimate (log intensity, higher = more binding, comparable within an allelic series)
binding signal [19]: 12.8 upbm affinity estimate (log intensity, higher = more binding, comparable within an allelic series)
binding signal [20]: 12.4 upbm affinity estimate (log intensity, higher = more binding, comparable within an allelic series)
